# According to PubChem BioAssay (Tox21):
# Records with an inconclusive call do not appear. Unmarked numbers belong to inactive results. Calls follow the shape of the dose curve; as a rule, active = well fitted activation curve with a large enough effect in the signal ratio in the repeat runs (not every such curve was filed as active); inconclusive = weak or mixed curves, or effect the other way; inactive = flat fitted curve, though single readings scatter; the % refers to the signal ratio.
# Test: qHTS assay to identify small molecule agonists of the endoplasmic reticulum stress response signaling pathway (AID 1159516)
# Conditions: ESRE-bla HeLa, ER stress beta-lactamase reporter, 5 h; series mostly up to 61 µM; activation: at the top concentration
# Excerpt: National Center for Advancing Translational Sciences [NCATS]
# NIH Chemical Genomics Center [NCGC]
# U.S. Environmental Protection Agency [EPA]
# National Institutes of Environmental Health Sciences [NIEHS]
# National Toxicology Program [NTP]
# U.S. Food and Drug Administration [FDA]
# Endoplasmic Reticulum (ER) plays an important role in cellular signaling, protein folding/maturation, stress response, lipid biosynthesis, calcium storage and release etc. Under stress conditions, proteins in ER misfold or unfold, and leading to the expression of ER stress responsive genes. ER stress has been associated with a variety of pathophysiological conditions such as cancer, inflammation, neurodegenerative diseases, diabetes, ischemic heart disease etc. To identify the compounds that induce ER stress response, an ER stress reporter cell line, CellSensor ESRE-bla HeLa (Life Technologies, Carlsbad, CA) containing a beta-lactamase reporter gene under control of the Endoplasmic reticulum Stress Response Element (ESRE) was used to screen Tox21 10K compound library.
# Tox21 Assay Protocol Summary:
# ESRE-bla HeLa cells were dispensed at 1,500 cells/6 uL of assay medium per well into black wall/clear-bottom 1536-well plates using a Multidrop Combi (ThermoFisher Scientific, Waltham, MA) dispenser. After the assay plates were incubated at 37 C and 5% CO2 for an overnight, 23 nL of compounds dissolved in DMSO, positive controls or DMSO only was transferred to the assay plate by a Pintool station (Kalypsys, San Diego, CA). The assay plates were incubated at 37 C and 5% CO2 for 5 hr. One uL of LiveBLAzer B/G FRET substrate (Life Technologies) was added using a Flying Reagent Dispenser (Aurora Discovery, San Diego, CA) and the plates were incubated at room temperature for 2 hr. Fluorescence intensity (405 nm excitation, 460 nm and 530 nm emissions) was measured using an Envision plate reader (PerkinElmer, Shelton, CT).
# % is scaled to controls: 0 for no effect and ±100 for the full control effect.
row,Structure (SMILES),activation
1,C=C(CC)C(=O)c1ccc(OCC(=O)O)c(Cl)c1Cl,8.54%
2,CCCc1ccc(OCC(=O)N2CCN(C(=O)COc3ccc(CCC)cc3OC)CC2)c(OC)c1,1.23%
3,CCC(C)[O-].CCC(C)[O-].CCOC(=O)/C=C(/C)[O-].[Al+3],2.75%
4,CCO[C@@H]1O[C@H](C(COCc2ccccc2)OCc2ccccc2)[C@H](OCc2ccccc2)[C@H]1O (stereo not given in full),-2.65%
5,CC(CCc1ccccc1)NCC(O)c1ccc(O)c(C(N)=O)c1 (stereo not given),1.77%
6,CN(C)Cc1cc(C(C)(C)C)c(O)c(C(C)(C)C)c1,-0.214%
7,CC(C)=CCC1=C(O)c2ccccc2C(=O)C1=O,-9.63%
8,CCCCCCCCCCCCOC(=O)c1ccc(O)cc1,3.9% [at 78.8 µM]
9,CN(C)[C@@H](CCOc1cccc2ccccc12)c1ccccc1,0.211%
10,CN(C)CCN1CCN(c2cccc(Cl)c2)C1=O,3.13%
11,OCCN1CCN(CCCN2c3ccccc3Sc3ccc(C(F)(F)F)cc32)CC1,-10.1%
12,O=C(Oc1ccccc1)Oc1ccccc1,-5.26%
13,O=[N+]([O-])c1cccc(C(F)(F)F)c1,-3.11% [at 78.8 µM]
14,COC(=O)C1=C(C)NC(C)=C(C(=O)OCCN2CCN(C(c3ccccc3)c3ccccc3)CC2)C1c1cccc([N+](=O)[O-])c1 (stereo not given),-4.86%
15,COc1cc(/C=C/c2ccccc2)oc(=O)c1,-1.97% [at 78.8 µM]
16,COc1cc(S(=O)(=O)O)c(C)cc1N=Nc1c(O)ccc2cc(S(=O)(=O)O)ccc12,-0.461%
17,O=C(O)c1cc(O)c2ccccc2c1O,2.77%
18,Nc1ccc(Oc2ccc(Cl)cc2)cc1,1.1%
19,COC1=C(OC)C(=O)C(CCCCCCCCCCO)=C(C)C1=O,-5%
20,CCCCCCCC/C=C\CCCCCCCCN,0.358%

row,Structure (SMILES),activation
1,NC(=S)NC(N)=S,0.298%
2,COc1c(C)c2c(c(O)c1C/C=C(\C)CCC(=O)OCCN1CCOCC1)C(=O)OC2,-1.9%
3,O=C(O)c1cccc(C(F)(F)F)c1,-1.5%
4,CCCC[P+](C)(CCCC)CCCC,0.24% [at 78.8 µM]
5,O=C1C(c2[nH]c3ccc(S(=O)(=O)O)cc3c2O)=Nc2ccc(S(=O)(=O)O)cc21,-0.0618%
6,Cc1ccc(O)c(O)c1,-6.4%
7,CC(C)(C)CC(C)(C)c1ccc(Nc2ccc(C(C)(C)CC(C)(C)C)cc2)cc1,-2.77% [at 6.95 µM]
8,O=c1[nH]c(=O)n([C@H]2C[C@H](O)[C@@H](CO)O2)cc1F,0.933%
9,O=C1CCc2cc(OCCCCc3nnnn3C3CCCCC3)ccc2N1,-2.05%
10,CCc1oc2ccccc2c1C(=O)c1cc(I)c(O)c(I)c1,-3.07%
11,CC[N+](CC)(CC)CCOC(=O)C(C1CCCC1)C1CCCC1,-2.66%
12,O=C(O)CCN(C1(C(=O)NO)CCCC1)S(=O)(=O)c1ccc(Oc2ccc(F)cc2)cc1,-1.41%
13,O=C(O)O,-2.74% [at 6.95 µM]
14,Cc1ccc(-c2ccccc2)cc1,-2.73%
15,COc1ccc(-c2coc3cc(O)ccc3c2=O)cc1,3.41%
16,COC(=O)c1ccccc1OC,-0.879%
17,CC1=Nc2ccccc2C1(C)C,-0.0438%
18,CNC(=O)c1ccccc1Sc1ccc2c(/C=C/c3ccccn3)n[nH]c2c1,-5.18%
19,Clc1sc(Cl)c(Cl)c1Cl,-1.76%
20,CCCCNS(=O)(=O)c1ccc(C)cc1,-3.24%
